Hits are enriched below; roughly 1.1% of the tested compounds scored in any of these assays.
Chronic BCR inh: inhibitors of chronic active B-cell receptor signaling | ABC-DLBCL IkBa-CBG/CBR reporter, luminescence ratio, 4 h | Potency, µM (top dose mostly 46.1 µM), for the others: at the highest dose activity change, negative = inhibition, hits mostly inhibitors | 0.05% of 340,000 active; active means well fitted inhibition curve with a large enough effect in the signal ratio, with a control signal flat, not every such curve was filed as active; inconclusive means small, poorly fitted or top-dose-only effect, or effect the other way, or a change in a side signal; the % refers to the signal ratio;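 further: plate controls were basal doxycycline-induced cells for no effect and cells given 10 µM MG132 for full effect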
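Cell line TMD8 (human ABC DLBCL), stably expressing tet-inducible CBG68-IkBa fusion and CBR; IMDM/0.5% FBS; cpd up to 46 uM; dox induction, 4 h, 37C/5% CO2; dual luminescence; green/red ratio; MG132 control.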
12-LOX inh: inhibitors of human 12S-lipoxygenase ALOX12; purified 12hLO, xylenol orange hydroperoxide absorbance; P18054; Potency, µM (series often up to 108 µM), inactives show at the top dose activity change, negative = inhibition, actives largely listed as inhibitors; 1.1% of 580,000 active; further: on the % scale 0 is the no-effect control and ±100 the full control effect
Target sequence (P18054 whole entry, looked up): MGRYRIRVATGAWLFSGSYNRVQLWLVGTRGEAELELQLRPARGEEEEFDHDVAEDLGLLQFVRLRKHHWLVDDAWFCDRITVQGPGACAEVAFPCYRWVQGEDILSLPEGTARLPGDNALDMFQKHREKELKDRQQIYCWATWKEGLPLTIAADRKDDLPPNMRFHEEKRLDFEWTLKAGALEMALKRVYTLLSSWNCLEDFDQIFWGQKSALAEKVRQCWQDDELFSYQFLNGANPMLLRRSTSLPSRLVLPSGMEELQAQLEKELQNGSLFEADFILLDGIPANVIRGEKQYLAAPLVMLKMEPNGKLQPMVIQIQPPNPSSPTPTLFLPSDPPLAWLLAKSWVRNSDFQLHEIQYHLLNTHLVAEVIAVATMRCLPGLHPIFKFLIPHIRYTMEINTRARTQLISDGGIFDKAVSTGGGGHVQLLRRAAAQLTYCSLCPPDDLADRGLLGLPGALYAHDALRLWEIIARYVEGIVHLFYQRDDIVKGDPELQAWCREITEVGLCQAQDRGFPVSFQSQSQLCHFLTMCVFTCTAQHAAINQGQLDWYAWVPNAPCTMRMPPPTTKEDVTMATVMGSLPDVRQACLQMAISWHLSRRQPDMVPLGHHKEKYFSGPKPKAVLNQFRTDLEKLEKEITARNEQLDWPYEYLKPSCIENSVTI
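Hydroperoxide product was detected by ferrous iron/xylenol orange as the 573 to 405 nm absorbance ratio. Arachidonic acid at 40 uM (final) was turned over for 30 min at room temperature by 150 nM human 12hLO, pH 7.0 Hepes buffer, after 15 min compound preincubation.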
Anesthetic bind: candidate novel general anesthetic via apoferritin binding; P02791; apoferritin/1-aminoanthracene competitive binding, fluorescence; Potency, µM (highest dose often 77.5 µM), for inactives: top-dose activity change, negative = displacement, hits mostly inhibitors; 0.074% of 350,000 active; AID 485281; further: on the % scale 0 is the no-effect control and ±100 the full control effect; nearly all actives have a fitted effect of over 20% in size
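Read-out: endpoint 1-AMA fluorescence, excitation 380 nm and emission 535 nm, after compounds sit 10 min at room temperature with 10 uM horse-spleen apoferritin in 50% saturated 1-AMA/PBS. Values come from four-parameter Hill fits.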
GRP78 ERSR act: inducers of ER stress response in human glioma cells. U87-MG GRP78 promoter luciferase reporter, 16 h. Potency, µM, without a hit: at the top dose activation, hits mostly activators. 0.02% of 420,000 active; further: series mostly up to about 76 µM; % of control where 0% means no effect; nearly all actives have a fitted effect of over 35% in size
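ERSR induction read as luciferase luminescence (Bright-Glo, 10 min at room temperature) in stably transfected human U87-MG glioma cells exposed to compounds for 16 h, using GRP78 as sensor.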
* hit, by the source's call; ? = inconclusive; / = not tested or not shown; ! = a repeat was not active; [ ] = remark or other dose. Unless noted, the call rests on the fitted dose curve; in most records, active means well fitted curve in the direction sought with a large enough effect; inconclusive means small, poorly fitted or top-dose-only effect, or another doubt; inactive means no such curve, though single readings can be large; an effect the other way counts as inactive or inconclusive. Potency means the concentration at half of the fitted maximal effect.

SMILES	Chronic BCR inh	12-LOX inh	Anesthetic bind	GRP78 ERSR act
CCOC(=O)c1sc(-c2ccc(OC)c(OC)c2)cc1NC(=O)c1ccco1	/	-28%	/	/
CC(C)C[C@H]1CNC(=S)N1CC1CCCN1C[C@H](Cc1ccc(O)cc1)N1C[C@H](Cc2ccccc2)N(CC2CCCCCC2)C1=S (some centres not stated)	/	?	/	-2%
CN1C(=O)/C(=C\c2ccco2)N=C1c1ccc(Cl)cc1Cl	-1%	-19%	2%	1%
Cc1ccc(-c2csc3nc[nH]c(=S)c23)cc1C	-3%	28µM*	-18%	-1%
CNc1ccc(Br)cc(C(=O)/C=C/c2ccc(OC)cc2)c1=O	-14%	32µM*	1%	-6%
O=C(Nc1ccc(Nc2ccccc2)cc1)c1ccc(Cl)cc1	/	?	/	5%
O=C(NCCSc1ccc(Cl)cc1)c1ccc2c(c1)OCCCO2	/	-76%	/	/
COc1ccc(/C=C/C(=O)c2cc3c(cc2N)OCO3)cc1	?	35µM*	-17%	1%
O=C(NC(=S)NCc1ccc(-c2nc3ccccc3s2)cc1)c1ccco1	?	11µM*	-16%	-2%
COc1ccccc1-c1noc2nc(OCc3ccc(F)cc3)ccc12	/	11%	/	/
CCCOc1ccc(C(=O)Nc2nonc2C)cc1	/	0%	/	/
COc1ccc(C2CC(=O)N3CN(c4ccc(C)c(Cl)c4)CSC3=C2C#N)cc1OC (configuration not stated)	-1%	35µM*	?	-2%
CN(Cc1ccc(Br)cc1)CC(O)COc1cccc(Br)c1 (configuration not stated)	?	0.89µM*	?	-1%
Cc1cc(NC(=O)C(C)C)cc(-c2nc3ccccc3o2)c1O	/	-5%	/	/
COc1ccccc1CCC(=O)N1CCC2(CC1)NC(=O)N(c1ccccc1)N2	/	2µM*	/	/
COc1ccc(-c2nc3c(C)cc(Br)cn3c2CC(C)(C)C)cc1OC	/	32µM*	/	-4%
CC(=O)C1=C(O)C(=O)N(CCc2c[nH]c3ccccc23)C1c1ccc(O)cc1 (configuration not stated)	-4%	8.9µM*	-10%	-1%
CCCCn1c(=O)[nH]c(=O)c2c1nc(CCC(=O)OC)n2CC(C)C	/	-24%	/	/
Cc1ccc(Cc2c(-c3ccco3)nc3ccc(Br)cn23)cc1	/	40µM*	/	?
COc1cc(C(=O)NC(=S)Nc2ccc3c(c2)OCO3)cc(OC)c1OC	1%	-29%	0%	0%
NC(=S)c1ncc(C(F)(F)F)cc1Cl	1%	34%	-6%	-3%
Cc1ccc(C(=O)NC(=S)NCc2ccccc2)cc1	8%	10µM*	-18%	2%
CN(/C=C/C(=O)/C=C/N(C)c1ccccc1)c1ccccc1	/	16µM*	/	/
Fc1ccc(-c2cnc(COc3ccc(Cl)cc3)o2)cc1	/	14µM*	/	/
O=C(O)/C=C\c1ccc(O)c(O)c1	/	/	-4%[29.3 µM]	-3%
SMILES	Chronic BCR inh	12-LOX inh	Anesthetic bind	GRP78 ERSR act
O=C(Nc1ccc(Cl)cc1)[C@@H]1[C@@H]2C(=O)N(c3ccc(Cl)cc3)C(=O)[C@@H]2[C@H]2C=CC=NN21	?	?	-20%	-2%
CN=c1scc(-c2ccccc2F)n1/N=C/c1ccc(O)c(O)c1O	-17%	35µM*	-14%	-9%
O=C(Cc1ccc(Br)cc1)Nc1nc2c(s1)CCCC2	/	-25%	/	/
CCCCOc1ccc(/C=C/C(=O)c2ccc(Br)cc2)cc1	/	28%	/	/
COc1ccc(-c2c(C(F)(F)F)[nH]n3c(=O)cc(-c4ccccc4)nc23)cc1	-9%	11µM*	2%	6%
CC(C)Oc1ccc(C(=O)NC(=S)Nc2ccc(Cl)c(C(=O)O)c2)cc1	9%	10µM*	2%	7%
CCN1CCN(CCNC(=O)CSc2ncnc3c2sc2cccc(F)c23)CC1	/	10%	/	/
CC(C)CNC(=S)NC(=O)c1ccc(F)cc1	?	35µM*	-14%	12%
CC(NC(=O)c1csc2nc(-c3cccc(C(F)(F)F)c3)cn12)c1ccncn1 (configuration not stated)	/	74%	/	/
O=[N+]([O-])c1ccc(N=Nc2c(Cl)cc(O)cc2Cl)cc1	?	?	?	-8%
Oc1ccc(Nc2nc(N3CCCC3)c3ccccc3n2)cc1	?	?	?	1%
c1ccc(Nc2nc(-c3ccncc3)cs2)cc1	?	15%	-6%	?
CCc1ccc(NCc2cc(=O)n3[nH]c(-c4ccccc4)nc3n2)cc1	/	8.9µM*	/	/
N#CCCn1cc(/C=N/NC(N)=S)c(-c2ccc(Br)cc2)n1	?	?	-1%	4%
O=C(c1cccs1)n1nc(-c2ccco2)nc1SCc1ccccc1	?	-20%	28µM*	0%
CN(C)S(=O)(=O)N1CC=C(c2c[nH]c3ccccc23)CC1	/	18µM*	/	/
Cc1ccc(C(=O)NC(=S)Nc2ccc(N3CCOCC3)cc2)cc1C	9%	18µM*	-14%	-5%
Cc1ccc(C(C)C)c(OCc2n[nH]c(=S)n2Cc2ccc(Cl)cc2)c1	/	28µM*	/	/
CCNC(=O)C1(NC(=O)Cc2coc(-c3ccccc3)n2)CCCCC1	/	1%	/	/
CC(C)(C)CC(C)(C)SSc1n[nH]c(=S)s1	/	35µM*	/	-3%
S=C(NCCc1ccc(Cl)cc1)NC1CCCCC1	?	40µM*	-14%	0%
Cn1c(CCNC(=O)c2cccc(F)c2)nc2cc(NC(=O)C3CCCO3)ccc21 (configuration not stated)	/	-2%	/	/
O=C(Nc1ccc(Br)cc1Cl)c1cnccn1	?	32µM*	-2%	3%
S=c1[nH]nc(COc2ccccc2)n1/N=C/c1ccc(Br)cc1	-2%	0%	6%	11%
CC(=O)c1cccc(NC(=O)Cc2c(C)c3ccc(O)cc3oc2=O)c1	/	2%	/	/
Cc1cccc(C(=O)Nc2sc3c(c2C(N)=O)CCCCC3)c1	/	10µM*	/	/
CCCCN(C(=O)c1ccc(-c2ccc(Cl)cc2)o1)c1c(N)n(CCC)c(=O)[nH]c1=O	8%	16µM*!	/	0%
